Laboratory results from PubChem BioAssay AID1347417 (National Center for Advancing Translational Sciences (NCATS), 2020).
Out of some 120,000 compounds screened, about 5,300 (4.4%) were called active. About 22% were inconclusive and are not listed. The sample holds actives, similar compounds and a random draw of the others, so the mix is not that of the screen. Unmarked numbers belong to inactive results. The call rests on the fitted dose curve; in most records, active means well fitted inhibition curve with a large enough effect; inconclusive means small, poorly fitted or top-dose-only effect; inactive means no such curve, though single readings can be large or run the other way.

assay: qHTS Primary assay for Inhibitors of Plasmodium falciparum Dd2 growth in vitro; further: nearly all actives have a fitted effect of over 65% in size;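 on activity, negative = inhibition: plate controls were DMSO vehicle for no effect and reference drug for full effect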; conditions: P. falciparum Dd2 growth, SYBR Green, 72 h; series mostly up to 28.9 µM; activity, negative = inhibition: at the top concentration
Source text: Malaria, a parasitic disease spread to humans through the bite of a Plasmodium infected Anopheles mosquito, continues to be a global health burden affecting millions of people, with an estimated 228 million cases and 405,000 deaths in 2018. Concerns about safety and limitations of current antimalarial treatments strongly emphasize the need to develop new therapeutic options. The scarce number of chemotypes and validated drug targets with efficacy against the liver stage, have hindered development of new antimalarials. To address this, a chemoprophylactic drug discovery effort was conducted through a combined phenotypic high-throughput asexual blood stage and liver stage screen, providing a robust foundation to identify liver-stage active lead chemotypes. Compounds were initially screened against Plasmodium falciparum Dd2 strain parasites using a in vitro SYBRGreen-1 based 72 hr proliferation assay to identify novel chemotypes to advance to liver stage assays. NIH/NCATS Early Translation Branch Assay Submitter (PI): Anton Simeonov Ph.D.
Malaria-vivax Assay Protocol: PROTOCOL TABLE (as described by Inglese et al., 2007) SEQUENCE No. (e.g., 1, 2, 3, etc.); […] (e.g., Cells, Incubation, Reagent, etc.); VALUE; DESCRIPTION SEQUENCE, Parameter, Description 1; Reagent; 3 uL complete malaria growth medium, 1536 TC treated Black clear bottom plate 2; Controls; 23 nL positive control artesunate (300 nM final) to column 1; Neutral control DMSO to columns 2-4 3; Compound; 23 nL of compounds in dose response concentration (29 uM to 0.5 nM final) 4; Reagent; 5 uL malaria infected red blood cells (2.5% hematocrit final, 0.3% parasitemia 5; Time; 72 hours at 37C (5% O2, 5% CO2, 90% N2; 95% Rh) 6; Reagent; 2 uL lysis buffer/SYBRGreen-1, 25 sec shake immediately following dispense 7; Time; ~16 hours at 37C (5% O2, 5% CO2, 90% N2; 95% Rh) 8; Detector; EnVision (PerkinElmer) bottom read at 485/14nm excitation and 535/25 nm emission NOTES (numbers refer to sequence above): 1; Complete Malaria Growth Media: 1X RPMI-1640 w/L-glutamine, 5.5g/L Albumax II, 367 uM Hypoxanthine, 25 mM HEPES, 0.25% Sodium Bicarbonate, 35 uM Gentamicin sulfate 2; Controls were added using the Kalypsis Pintool (Wako USA) equipped with 1536 pinhead 3; Compounds were added in a 7-point, titration with a high final concentration of 29 uM by Pintool from seven inter-plate titrations of library plates and two DMSO control plates at the beginning and end (see Yasgar et al., 2008). 4; Red blood cells infected with Plasmodium falciparum Dd2 parasites were used. 6; Lysis buffer: 20 mM Tris-HCl, 10 mM EDTA, 0.16% Saponin, 1.6% Triton-X, 10X SYBR Green. REFERENCE: Inglese J, Shamu CE, Guy RK. 2007. Reporting data from high-throughput screening of small-molecule libraries. Nat Chem Biol. doi:10.1038/nchembio0807-438 Yasgar A, Shinn P, Jadhav A, Auld D, Michael S, Zheng W, Austin CP, Inglese J, Simeonov A. 2008. Compound Management for Quantitative High-Throughput Screening. J Lab Autom 13:79-89. doi:10.1016/j.jala.2007.12.004
Potency means the concentration at half of the fitted maximal effect.

SMILES | activity, negative = inhibition | outcome | Potency
Cc1ccccc1NC1CCn2c(nc(C)c2C(=O)Nc2ccc(F)cc2)C1 (stereo unspecified) | -18.3% [at 44.1 µM] |  | 
CCc1cccc(NC(=O)N2CCC(c3noc(COc4ccc(F)cc4)n3)CC2)c1 | -6.5% |  | 
COc1ccc(-c2noc(-c3cccn3CC(=O)Nc3cc(Cl)ccc3OC)n2)cc1F |  |  | 3.98 µM (active)
CN(Cc1ccc2c(c1)OCO2)C(=O)C1(C)CCOCC1 | -15.2% [at 44.1 µM] |  | 
COc1cc(C)ccc1OCCSc1nc2ccc(NC(=O)c3ccc(C)cc3)cc2s1 | -22.7% |  | 
COc1cccc(CC(=O)N2CCC(N3C(=O)CCC3C(=O)NCc3ccccc3)CC2)c1 (stereo unspecified) | 13.2% |  | 
Cc1ccc(C(=O)CC2(O)C(=O)N(CCc3ccccc3)c3ccc(Br)cc32)cc1 (stereo unspecified) |  |  | 10 µM (active)
CN(C)c1ccc(NC(=O)Cn2nc3n(c2=O)CCCCC3)cc1 | 32.9% |  | 
Cc1nn(-c2ccccc2)c(C)c1CN1CCCC12Cc1ccccc1CNC2=O (stereo unspecified) |  |  | 2.24 µM (active)
COc1cccc(S(=O)(=O)N2CCCN(C(=O)C3CC3)c3ccccc32)c1 | -17.6% |  | 
O=C(NCCC1CCN(C(=O)Nc2cccc(F)c2)CC1)c1ccco1 |  | inactive | 
O=C(NCc1ccc(F)cc1)N1CCCC(Cc2noc(-c3ccncc3)n2)C1 (stereo unspecified) |  | inactive | 
O=C(NCc1ccncc1)C1CN(S(=O)(=O)c2cccnc2)CC12CCOCC2 (stereo unspecified) | 16.7% |  | 
O=C(c1ccco1)N1CCC2(CC1)CC(N(Cc1ccccc1)C1CC1)CCO2 (stereo unspecified) |  |  | 4.47 µM (active)
O=C(c1ccc(F)cc1)N1CCC2(CN[S+](=O)([O-])c3ccccc3N2)C1 (stereo unspecified) | 3.8% |  | 
CC(=O)N1CCCC(c2nn(-c3ccccc3)c(=O)[nH]2)C1 (stereo unspecified) |  | inactive | 
CN1Cc2c(cc(N3CCOCC3)nc2-c2cccc(F)c2)C1=O |  | inactive [at 44.1 µM] | 
Cc1ccc(C)c(Oc2c(C(F)(F)F)oc3c(CN4CCN(C)CC4)c(O)ccc3c2=O)c1 |  |  | 0.501 µM (active)
Cc1ccccc1CNC(=O)c1ccc(NC(=O)N2CCCCc3ccccc32)cc1 | 48% |  | 
Cc1ccc(NC(=O)N2CCc3[nH]c4ccc(F)cc4c3C2)cc1 | -6.6% |  | 
CCn1cc(CN2C[C@@H](COC)[C@H](c3nc(COC)no3)C2)cn1 | 33.5% |  | 
Cn1cc(CNC(=O)C[C@@H]2C[C@H]3O[C@H](CNC4Cc5ccccc5C4)[C@@H](O)[C@H]3O2)cn1 | 20.1% [at 44.1 µM] |  | 
N#Cc1ccc(C(=O)N[C@@H](Cc2ccccc2)C(=O)N2CCCOCCNC(=O)CC2)cc1 | -20.6% |  | 
CC(C)(C)OC(=O)N1CCC(c2c(C(=O)N3CCN(c4cccc(Cl)c4)CC3)cnn2-c2cccc(Cl)c2)CC1 |  |  | 7.08 µM (active)
Cc1noc2c(N3CC[S+](=O)([O-])CC3)cc(-c3ccc(Cl)cc3)nc12 |  | inactive | 
O=C(NCCc1ccc(Cl)cc1)c1ccc2nc(CCc3ccccc3)oc2c1 |  | inactive | 

SMILES | activity, negative = inhibition | outcome | Potency
O=C(COc1ccccc1)N[C@H]1[C@H](O)[C@H](O)C[C@@H]1c1ccc(C(F)(F)F)cc1 | -10.6% [at 44.1 µM] |  | 
Cc1nc(-c2c3n(c(=O)n(Cc4ccc(Br)cc4)c2=O)CCCCC3)no1 | -2.97% |  | 
COc1ccc(CC(=O)NC[C@@H]2C=C(C)[C@H](Cc3nc4ccncc4[nH]3)C[C@H]2C(C)C)cc1 |  | inactive | 
CN1CCCN(S(=O)(=O)c2ccccc2)CCC(=O)NCC1 | 25.3% |  | 
CCn1c(=O)c2cc(C(=O)NCCc3ccc(Cl)cc3)sc2c2ccccc21 | 5.17% |  | 
Cc1cnc(CCNC(=O)c2cn(C)cn2)n1C1CC1 | -21% |  | 
COc1ccccc1C(=O)NCCn1cc(SCc2ccccc2Cl)c2ccccc21 |  |  | 3.98 µM (active)
Cc1nc(SCC(=O)N2CCN(c3ccccc3)CC2)[nH]c(=O)c1C | 2.9% |  | 
Fc1ccc(CN2CC[C@H](c3nnc(-c4ccccc4F)o3)C2)cc1 |  | inactive [at 44.1 µM] | 
Cc1nnc(N2CCCC(C(=O)NCCN(C)C)C2)c2nn(-c3ccccc3)c(C)c12 (stereo unspecified) | -14.9% |  | 
Cn1nc2n(c1=O)CCN(C(=O)C1CC=CCC1)CC2 (stereo unspecified) | 12.7% |  | 
CCCS(=O)(=O)N1CCC2(CC1)C(OC)C(=O)N2CC1CC1 (stereo unspecified) | 7.35% |  | 
CCC(C(=O)Nc1ccc2c(c1)CN(Cc1cc(F)cc(F)c1)C(=O)CO2)c1ccccc1 (stereo unspecified) |  |  | 6.31 µM (active)
O=C1c2cc(N3CCOCC3)nc(-c3cccnc3)c2CN1C1COC1 | 2.02% [at 44.1 µM] |  | 
Oc1ccccc1CN1CCC(O)(c2csc(CN3CCN(c4ccccn4)CC3)n2)CC1 |  |  | 7.94 µM (active)
O=C(O)c1c(CNCc2cccc(F)c2)c2ccccc2n1Cc1ccccc1 | -17% |  | 
Cc1cnc(C(=O)N(C)C2CCc3nnc(C)n3CC2)cn1 (stereo unspecified) | 25.9% |  | 
CS(=O)(=O)N1CCCN(C(=O)CN2CCCCCC2)CCNC(=O)CC1c1ccccc1 (stereo unspecified) | -8.48% |  | 
O=C([C@@H]1C[C@H](Oc2ccccc2)CN1C(=O)NC1CCCCC1)N1CCCC1 | -1.4% |  | 
C=CCNC(=O)c1cn2c(n1)CN([S+](C)(=O)[O-])CC2 | 51.3% [at 44.1 µM] |  | 
O=C(O)COc1ccccc1CN1CC[C@H]2NCCC[C@]2(C(=O)O)C1 |  | inactive | 
COc1ccccc1CN1CC[C@H](CNC(C)=O)[C@H](N(C)C)C1 |  | inactive | 
COc1ccc(-c2cc(CC3(N(Cc4ccc(CO)o4)Cc4ccc(CO)o4)COC3)no2)cc1 |  | inactive | 
COc1cccc(CNCc2c(C(=O)O)n(Cc3ccc(C)cc3)c3cc(C)ccc23)c1OC |  |  | 10 µM (active)
COc1ccc(N2CCN(C(=O)c3c(C)oc4nc(C)nc(N5CCCC5)c34)CC2)cc1 | 11.3% |  | 
